Inconclusive results are not listed. The source made the active and inactive calls. Calls follow the shape of the dose curve; as a rule, active = well fitted inhibition curve with a large enough effect; inconclusive = small, poorly fitted or top-dose-only effect; inactive = flat fitted curve, though single readings scatter.
Tests used:
Assay in all cases: Cytotoxic Profiling of Annotated Libraries Using Quantitative High-Throughput Screening (AID 1296008); also: nearly all actives have a fitted effect of over 60% in size
Details in all cases: Five cell lines viability, CellTiter-Glo ATP luminescence, 48-72 h; max response: stronger effect = lower value
CRL-7250 = system: CRL-7250
How it was run: (§1)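 Cells exposed to compounds for 48 or 72 hr at 37 degrees Celsius. Viability read as ATP-coupled luminescence with CellTiter-Glo after 10 min at room temperature.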

HEK293 = system: HEK293
How it was run: as §1

HaCat = system: HaCat
How it was run: as §1

KB-3-1 = system: KB-3-1
How it was run: as §1

NIH3T3 = system: NIH3T3
How it was run: as §1

Measured: max response
% is scaled to controls: 0 for no effect and ±100 for the full control effect.

COc1ccccc1NC(=O)OCC1CCN(C(=O)OC(C)(C)C)CC1
inactive: CRL-7250 -0.083% | HEK293 -0.473% | HaCat 2.46% | KB-3-1 -8.5%

CC1OC(OC2C(CO)OC(OCC3OC(OC(=O)C45CCC(C)(C)CC4C4=CCC6C7(C)CCC(OC8OC(CO)C(O)C(OC9OC(CO)C(O)C(O)C9O)C8O)C(C)(C)C7CCC6(C)C4(C)CC5)C(O)C(O)C3O)C(O)C2O)C(O)C(O)C1OC1OC(CO)C(O)C(O)C1O (centres undefined)
inactive: CRL-7250 -0.747% | HEK293 -0.594% | HaCat -8.62% | KB-3-1 -0.0406% | NIH3T3 -0.84%

CC(C)(C)CCN1C[C@@H]2C(CNC(=O)c3cc(Cl)cc(Cl)c3)[C@@H]2C1 (some centres undefined)
inactive: CRL-7250 -6.01% | HEK293 -15.4% | HaCat -17.8% | KB-3-1 -5.02% | NIH3T3 -2.97%

O=C(Nc1ccccc1)N1CCN(Cc2ccc3ccccc3n2)CC1
inactive: CRL-7250 | HEK293 -11% | HaCat -4.72% | KB-3-1 -4.71% | NIH3T3 1.66%

COc1ccc(CNC(=O)c2sc3nc(C)cc(C)c3c2N)cc1
inactive: CRL-7250 -0.266% | HEK293 -0.378% | HaCat -25% | KB-3-1 -4.88% | NIH3T3 -5.95%

C[C@@H]1O[C@@H](O[C@@H]2[C@@H](O)[C@H](O[C@H]3CC[C@@]4(C)C(CC[C@]5(C)C4CC=C4[C@@H]6CC(C)(C)CC[C@]6(C(=O)O[C@@H]6O[C@H](CO)[C@@H](O)[C@H](O)[C@H]6O)CC[C@]45C)C3(C)C)O[C@H](C(=O)O)[C@H]2O)[C@H](O)[C@H](O)[C@H]1O (some centres undefined)
inactive: CRL-7250 | HEK293 3.46% | HaCat | KB-3-1 4.23% | NIH3T3 4.82%

Reference: PubChem BioAssay (NCATS)
